ERK EGF block – blocks ERK signaling stimulated by EGF; HEK293-V1b, EGF-stimulated phospho-ERK AlphaScreen; Potency, µM (doses to about 11.5 µM), for inactives: at the highest dose activity change, negative = inhibition, most hits filed as inhibitors; 130,000 compounds, 0.41% hits; AID 1454;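 note: potency is the fitted concentration of half-maximal effect; plate controls were stimulated vehicle wells for no effect and unstimulated vehicle basal for full effect; nearly all actives have a fitted effect of over 55% in size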
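Stably V1b-transfected HEK293 cells; 30 min compound, then EGF 25 nM final for 5 min at 37C; 10 min lysis; phospho-ERK by AlphaScreen after 5 hr beads at room temperature.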
ERK pERK EGF – confirmation of ERK pathway inhibitors under EGF stimulation | shares compounds with ERK EGF block | HEK293 EGF-stimulated ERK phosphorylation, AlphaScreen | Potency, µM (titrated, usually from 57.5 µM), inactives show top-dose activity change, negative = inhibition, hits mostly inhibitors | 60 compounds, 60% hits
cRaf kinase inh – blocks human c-Raf kinase activity; shares compounds with ERK EGF block; c-Raf kinase inhibition, homogeneous biochemical assay; activity change, negative = inhibition, % at 76.9 µM; 70 tested, under 10 active
Target sequence (P04049 whole entry, looked up): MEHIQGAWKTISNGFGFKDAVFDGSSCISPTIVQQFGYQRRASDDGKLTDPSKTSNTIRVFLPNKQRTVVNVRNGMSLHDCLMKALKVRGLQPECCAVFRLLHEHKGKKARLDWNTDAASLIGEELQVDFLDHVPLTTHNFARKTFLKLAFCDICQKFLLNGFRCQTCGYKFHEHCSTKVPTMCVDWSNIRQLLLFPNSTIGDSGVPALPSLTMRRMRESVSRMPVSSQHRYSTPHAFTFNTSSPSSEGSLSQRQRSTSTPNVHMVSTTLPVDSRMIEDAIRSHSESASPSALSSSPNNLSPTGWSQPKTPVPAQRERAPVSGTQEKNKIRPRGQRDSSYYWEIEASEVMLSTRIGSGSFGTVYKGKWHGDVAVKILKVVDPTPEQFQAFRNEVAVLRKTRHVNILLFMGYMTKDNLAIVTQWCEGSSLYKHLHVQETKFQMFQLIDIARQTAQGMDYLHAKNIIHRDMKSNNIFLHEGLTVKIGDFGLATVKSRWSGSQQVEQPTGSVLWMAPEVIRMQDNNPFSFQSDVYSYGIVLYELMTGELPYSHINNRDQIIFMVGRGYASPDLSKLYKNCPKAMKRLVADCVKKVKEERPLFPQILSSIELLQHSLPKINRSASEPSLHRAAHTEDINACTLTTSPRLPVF
MEK inh – MEK1 (human) kinase inhibition | shares compounds with ERK EGF block | homogeneous MEK kinase activity assay, ERK pathway | AID 1732 | 70 tested, under 10 active | Potency, µM (highest dose often 76.9 µM), for the others: at the top dose activity change, negative = inhibition, hits mostly inhibitors
* = called active by the depositor; ? = inconclusive; · = no result shown; ! = a repeat was not active; [ ] = remark or other dose. This is one part of a sample in which hits are shown more often than they occur. Calls come from the whole dose curve; as a rule, active = well fitted curve in the direction sought with a large enough effect; inconclusive = small, poorly fitted or top-dose-only effect, or another doubt; inactive = no such curve, though single readings can be large; an effect the other way counts as inactive or inconclusive.

SMILES	ERK EGF block	others
Cc1ccsc1C(=O)C1CCCN(Cc2sc(N(C)C)nc2Cl)C1 (stereo unspecified)	20µM*
CC(=O)[C@@H]1CC[C@@H]2[C@@H]3CCC4=CC(=O)CC[C@@]4(C)[C@H]3CC[C@]21C	-7%[25.7 µM]
O=C(Nc1cccc(F)c1)N1CC2(CCNCC2)C1	9%
CC[C@H](Oc1ccc(Cl)cc1)C(=O)OC1C[C@H]2CC[C@@H](C1)N2C (stereo partly specified)	1%
NC(=O)CN1CC(O)CC1=O (stereo unspecified)	6%
CC1CC(C)C(=O)[C@H](C(O)CC2CC(=O)NC(=O)C2)C1 (stereo partly specified)	-9%
O=P(c1ccccc1)(c1ccccc1)N1CC2(CC2)CC(O)(c2ccccc2)C1 (stereo unspecified)	-8%
CNc1ccccc1C(=O)O	23%
CN1C[C@@H](C(=O)N[C@@]2(C)O[C@]3(O)C4CCCN4C(=O)[C@@H](Cc4ccccc4)N3C2=O)C=C2c3cccc4[nH]cc(c34)C[C@@H]21 (stereo partly specified)	-3%
CC1=CC(=O)c2c(O)cccc2C1=O	5.6µM*!	ERK pERK EGF=7.1µM*;cRaf kinase inh=?;MEK inh=?
Cc1cc(C=C2C(=O)NC(=S)NC2=O)c(C)n1-c1ccc2c(c1)OCO2	4%
O=C(Oc1ccccc1)N1CCC2(CCCN(Cc3ccccc3)C2)CC1	-1%
CCCCCC[C@H]1C(=O)O[C@H](C)[C@H](NC(=O)c2cccc(NC=O)c2O)C(=O)O[C@@H](C)[C@H]1OC(=O)CC(C)C	-10%[25.7 µM]
Cc1ccc(N2C(=O)NC(=O)/C(=C\c3cc(C)n(-c4sc5c(c4C#N)CCCC5)c3C)C2=O)cc1	0%
CCn1nc(/C=C/c2ccccc2)nc2c(=O)n(C)c(=O)nc1-2	-2%
CC(=O)OC1CC2C(C)(C)C(O)C=C[C@@]2(C)C2CC[C@]3(C)C(=CC(=O)OC3c3ccoc3)[C@]12C (stereo partly specified)	-4%
CCn1nc(-c2cccs2)nc2c(=O)n(C)c(=O)nc1-2	·	cRaf kinase inh=?;MEK inh=0.89µM*
CCCCC/C=C\C/C=C\CCCCCCCCCC(=O)NCCc1ccc(O)c(O)c1	-2%
Cc1cc(/C=C2/C(=O)NC(=O)N(Cc3ccco3)C2=O)c(C)n1-c1ccccc1	6%
CC(C)OP(=O)(O)NC(=O)c1ccccc1	3%
O=C1NC(=O)C(=Cc2csc3ccccc23)C(=O)N1	-7%[57.5 µM]
CC[C@@H](CO)NC(=O)[C@H]1C=C2c3cccc4c3c(cn4C)C[C@H]2N(C)C1	6%
Cc1cc(SCc2sc(-c3ccc(C(F)(F)F)c(F)c3)nc2C)ccc1OCC(=O)O	11%
CN1C2CCC1/C(=C/c1ccccn1)C(=O)/C2=C\c1ccccn1	14µM*
CC(C)COC(=O)c1ccccc1C(=O)OCC(C)C	-11%[57.5 µM]
SMILES	ERK EGF block	others
C(=C/c1ccccc1)/CN1CCN(CCOC(c2ccccc2)c2ccccc2)CC1	-12%
Cc1noc(C)c1C(=O)N1CCC2(CCCN(CC(C)C)C2)CC1	-13%
COc1ccc(NC(=O)N2CC3(CCN(C(=O)Oc4ccccc4)CC3)C2)cc1	0%
CCCc1cc2c(n1CCO)C(C)C1CN(C(=O)c3ccccc3)C(C)(C(=O)OC)C21 (stereo unspecified)	-5%
CCCN(CCC)[C@@H]1CCc2c(OC)cccc2[C@@H]1C	1%
C[C@H]1C[C@H](C)C(=O)[C@@H]([C@H](O)CC2CC(=O)NC(=O)C2)C1	-2%
C[CH2][Hg][S]c1ccccc1C(=O)O	32µM*
CC1CC(Cl)CCC1C(=O)OC(C)(C)C (stereo unspecified)	16%
CCCOc1ccc2[nH]cc(C3=CCNCC3)c2n1	-8%
CCCN(CCC)[C@@H]1CCc2c(F)ccc(O)c2C1	17%
COC(=O)[C@]1(C)CC[C@@]2(C)CC[C@@]3(C)C4=CCc5c(cc(O)c(O)c5C)[C@]4(C)CC[C@@]3(C)C2C1 (stereo partly specified)	21%
N[C@H](CP(=O)(O)O)C(=O)O	-7%
COC[C@]12CN(C=O)C3C4C(OC)C1[C@@]3(C1CC3(O)C(OC)C(O)C4(OC(C)=O)C1C3OC(=O)c1ccccc1)[C@@H](OC)CC2O (stereo partly specified)	13%
CC(=O)[O][Hg][c]1ccccc1	14µM*
C[C@]12Cc3cn4c(nc3C=C1CCC1C2CC[C@@]2(C)[C@H]1CC[C@@]2(O)C#N)nc1ccccc14 (stereo partly specified)	5%
C[C@@]12CC[C@H]3[C@@H](CCC4=CC(=O)CC[C@]43C)[C@H]1CC[C@H]2C(=O)CO	11%[25.7 µM]
